Experimental data from PubChem BioAssay AID504545 (Broad Institute, 2011).
Measured potencies and affinities stand elsewhere. Results filed as inconclusive are left out. No rule for the calls is given here.

Biological target: Cyclin-dependent kinase 5 activator 1 (Homo sapiens) + Cyclin-dependent kinase 5 (Homo sapiens) (UniProt Q15078+Q00535)
Assay: CDK5/p35 kinase inhibitors, dose response, biochemical, cherry-picked samples, set 2 (AID 504545)
Details: biochemical plate reader; series mostly up to 30 µM; activity change, negative = inhibition: at the top concentration

Chain of Cyclin-dependent kinase 5 activator 1 (Homo sapiens) + Cyclin-dependent kinase 5 (Homo sapiens) (Q00535 whole entry, looked up): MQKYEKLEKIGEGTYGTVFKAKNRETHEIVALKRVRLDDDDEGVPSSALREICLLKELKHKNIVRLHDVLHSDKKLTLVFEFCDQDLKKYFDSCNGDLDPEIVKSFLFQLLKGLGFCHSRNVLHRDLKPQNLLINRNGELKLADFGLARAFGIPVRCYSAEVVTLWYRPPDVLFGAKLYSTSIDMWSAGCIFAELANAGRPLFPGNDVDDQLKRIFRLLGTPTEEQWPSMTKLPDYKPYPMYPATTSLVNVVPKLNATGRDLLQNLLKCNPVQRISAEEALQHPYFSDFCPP
Chain of Cyclin-dependent kinase 5 activator 1 (Homo sapiens) + Cyclin-dependent kinase 5 (Homo sapiens) (Q15078 whole entry, looked up): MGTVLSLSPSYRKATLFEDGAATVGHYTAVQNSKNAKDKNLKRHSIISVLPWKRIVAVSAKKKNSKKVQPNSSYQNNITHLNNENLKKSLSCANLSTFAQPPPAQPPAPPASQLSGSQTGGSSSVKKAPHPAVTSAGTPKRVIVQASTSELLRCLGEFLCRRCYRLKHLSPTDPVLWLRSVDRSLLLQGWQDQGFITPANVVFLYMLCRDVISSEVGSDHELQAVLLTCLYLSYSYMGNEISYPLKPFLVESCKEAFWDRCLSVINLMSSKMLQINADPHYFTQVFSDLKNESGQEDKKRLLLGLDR

Activity change, negative = inhibition, inactive:
O=C(c1ccc(F)cc1)c1cnc(Nc2ccccc2)s1 -8.57%
O=C(NNC(=O)c1cccs1)c1ccccc1 -8.86%
O=C(NNC(=O)c1ccco1)c1ccccc1 1.86%
O=C(O)c1ccc(N/N=C/c2ccc(C(F)(F)F)cc2)cc1 -7.66%
COc1ccc(Nc2nc(N)c(C(=O)c3ccc(F)cc3)s2)cc1 -13.6%
Oc1ccc(/C=N/Nc2cccc(Cl)n2)c(O)c1 -0.378%
COc1cccc(C(=O)N2CCN(c3ccccn3)CC2)c1 11.5%
COc1ccc2ccc3ccc(OC)c(OC(C)=O)c3c2c1 -3.35%
Clc1cncc(Cl)c1N/N=C/c1ccccc1 8.75%
Clc1cnc(N/N=C/c2ccncc2)c(Cl)c1 -12.7%
Clc1ccc(N/N=C/c2ccncc2)cc1Cl -9.21%
COc1ccc(C(=O)N2CCN(c3ccccn3)CC2)cc1 7.99%
O=C(O)CCC(=O)NCCn1c(-c2ccccc2)csc1=Nc1ccccc1 -2.41%
Oc1cccc(C=NNc2ccccn2)c1 7.41%
COc1ccc(C(=O)c2sc(Nc3ccccc3F)nc2N)cc1 -8.79%
O=C(c1ccc2c(c1)OCCO2)N1CCN(c2ccccn2)CC1 18.1%
COc1cccc(OC)c1C(=O)N1CCN(c2ccccn2)CC1 7.96%
Cc1nc(Nc2ccccc2)sc1C(=O)c1ccc(F)cc1 -0.33%
NC(=S)N/N=C/c1c(O)c(Br)cc2oc3c(c12)CCCC3 -15.6%
COc1ccc(Nc2nccc(-c3ccc([N+](=O)[O-])cc3)n2)cc1 -9.28%
O=C(O)c1ccc(/C=N/Nc2ncc(C(F)(F)F)cc2Cl)cc1 -5.86%
CC(C)n1cnc2c(N(C)c3cccc(Cl)c3)nc(N(CCO)CCO)nc21 3.33%
CC(C)C[C@H](CO)Nc1nc(N(C)c2cccc(Cl)c2)c2ncn(C(C)C)c2n1 15.1%
O=C(c1ccc2c(c1)OCO2)N1CCN(c2ccccn2)CC1 13.9%
Cc1ccc(Nc2nc(NCCO)nc3c2cnn3C)cc1Cl -6.44%
CC(C)=CCNc1ncnc2c1c(C#N)cn2C1OC(CO)C(O)C1O (stereo not drawn) -10.9%
COc1ccc2nc(C)cc(Nc3ccc(C)cc3)c2c1 7.73%
S=C(c1ccc(OCc2ccccc2)cc1)N1CCCC1 -1.92%
